As a reminder, the AC50 is the concentration giving half of the maximal activity seen.

The target in assay [1] is human Thyroid Receptor alpha (THRa1), THRA (gene 7067) (UniProt P10827). In words: ATG_THRa1_TRANS: Attagene TRANS-FACTORIAL HepG2 Assay for human Thyroid Receptor alpha (THRa1) (AID 2283014; active = hit-call score of the fitted dose curve at least 0.9, where 1 is the maximum). The method in brief: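 First, HepG2 cells receive multiple GAL4-UAS reporter units and the chimeric receptor. They are then dosed for 24 h, after which RNA is reverse-transcribed, amplified, labelled, HpaI-cut and sized by capillary electrophoresis; gain relative to DMSO is scored.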
Sequence of human Thyroid Receptor alpha (THRa1), THRA (gene 7067) (P10827 whole entry, looked up, the tested form may be a part): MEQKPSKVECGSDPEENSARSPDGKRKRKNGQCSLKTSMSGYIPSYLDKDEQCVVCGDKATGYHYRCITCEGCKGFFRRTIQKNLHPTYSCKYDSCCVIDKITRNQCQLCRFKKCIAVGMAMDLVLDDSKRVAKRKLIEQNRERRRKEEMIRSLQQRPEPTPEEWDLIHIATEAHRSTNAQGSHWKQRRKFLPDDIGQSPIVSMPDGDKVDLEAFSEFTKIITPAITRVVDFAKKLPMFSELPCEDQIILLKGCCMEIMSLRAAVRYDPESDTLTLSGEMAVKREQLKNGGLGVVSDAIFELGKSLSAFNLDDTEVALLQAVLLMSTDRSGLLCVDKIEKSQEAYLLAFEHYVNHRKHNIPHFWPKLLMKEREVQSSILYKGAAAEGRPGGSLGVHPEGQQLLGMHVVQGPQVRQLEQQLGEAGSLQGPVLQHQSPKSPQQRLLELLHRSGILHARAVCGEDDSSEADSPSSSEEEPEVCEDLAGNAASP

Read-out in assay [2]: E-selectin (Homo sapiens) (UniProt P16581)
Put plainly: BSK_3C_Eselectin: BioMAP Diversity Plus: 3C Assay for Eselectin Biomarker Activity (AID 2283015).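 Note: cell surface E-selectin protein quantified by ELISA 24 h after dosing.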 The settings on record: primary human endothelial cells (HUVEC); actives raise or lower the signal. The essentials:
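Human vascular endothelium from umbilical vein is exposed to test chemicals for 24 h. E-selectin levels are read by ELISA and compared with DMSO controls.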

Read-out in assay [3]: Interleukin-1 alpha (IL1a), IL1A (gene 3552)
In words: BSK_BE3C_IL1a: BioMAP Diversity Plus: BE3C Assay for Interleukin-1 alpha (IL1a) Biomarker Activity (AID 2283016). The settings on record: primary human bronchial epithelial cells; actives raise or lower the signal. The essentials: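 Measured in human lung primary bronchial epithelial cells: IL-1a by ELISA at 24 h after dosing, with bidirectional fitting against DMSO.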

Read-out in assay [4]: Monocyte Chemoattractant Protein-1 (MCP1), CCL2 (gene 6347)
Put plainly: BSK_3C_MCP1: BioMAP Diversity Plus: 3C Assay for Monocyte Chemoattractant Protein-1 (MCP1) Biomarker Activity (AID 2283017). Particulars: primary human endothelial cells (HUVEC); actives raise or lower the signal. The method in brief: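 Endothelial cells from human umbilical vein are dosed with chemical, cultured 24 h, then assayed for MCP-1 by ELISA; both increases and decreases are modelled against DMSO controls.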

Read-out in assay [5]: Monocyte Chemoattractant Protein-1 (MCP1), CCL2 (gene 6347)
Put plainly: BSK_4H_MCP1: BioMAP Diversity Plus: 4H Assay for Monocyte Chemoattractant Protein-1 (MCP1) Biomarker Activity (AID 2283018). The settings on record: primary human endothelial cells (HUVEC); actives raise or lower the signal. The method in brief:
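Primary human umbilical vein endothelium is exposed to chemical for 24 h before MCP-1 is assayed by ELISA. Concentration-response fitted bidirectionally relative to DMSO.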

Read-out in assay [6]: Interleukin-8 (IL8), CXCL8 (gene 3576)
Put plainly: BSK_3C_IL8: BioMAP Diversity Plus: 3C Assay for Interleukin-8 (IL8) Biomarker Activity (AID 2283020). The settings on record: primary human endothelial cells (HUVEC); actives raise or lower the signal. The method in brief: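 Using DMSO-treated wells as the baseline, bidirectional curve fitting was applied to ELISA-measured IL-8 from human umbilical vein endothelial cultures sampled 24 h after compound addition.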

Read-out in assay [7]: Monokine induced gamma interferon (MIG), CXCL9 (gene 4283)
Put plainly: BSK_3C_MIG: BioMAP Diversity Plus: 3C Assay for Monokine induced gamma interferon (MIG) Biomarker Activity (AID 2283021). The settings on record: primary human endothelial cells (HUVEC); actives raise or lower the signal. The essentials:
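ELISA-measured MIG in dosed HUVEC 3C cultures at 24 h, analysed by bidirectional fitting with DMSO defining baseline activity.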

A short description of assay [8]: BSK_3C_SRB: Viability Assessment in the BioMAP Diversity Plus: 3C Assay (AID 2283023).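 Note: fitted both ways against DMSO so a hit may be signal rise or drop.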 Particulars: primary human endothelial cells (HUVEC). The essentials:
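Cells were dosed with chemical, cultured 24 h, fixed with 10% TCA, stained with 0.1% SRB and read at 560 nm. Human umbilical vein endothelium was used; DMSO served as negative control and baseline.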

Read-out in assay [9]: Matrix Metallopeptidase 1 (MMP1), MMP1 (gene 4312)
Put plainly: BSK_BE3C_MMP1: BioMAP Diversity Plus: BE3C Assay for Matrix Metallopeptidase 1 (MMP1) Biomarker Activity (AID 2283024). The settings on record: primary human bronchial epithelial cells; actives raise or lower the signal. The essentials:
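In this multiplexed primary-cell system, human bronchial epithelium received chemicals for 24 h before an ELISA for MMP1. Values reflect bidirectional fits normalised to the DMSO baseline.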

Assay [10] in a line: BSK_3C_Vis: BioMAP Diversity Plus: 3C Assay for Morphology Visualization (AID 2283025).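 Note: fitted both ways so gain or loss versus DMSO counts.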 Particulars: primary human endothelial cells (HUVEC). The method in brief:
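Light-microscopy morphology readout, 24 h exposure, human primary umbilical vein endothelium; analysed relative to DMSO with bidirectional fitting.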

Read-out in assay [11]: Pselectin, SELP (gene 6403)
In words: BSK_4H_Pselectin: BioMAP Diversity Plus: 4H Assay for Pselectin Biomarker Activity (AID 2283026). The settings on record: primary human endothelial cells (HUVEC); actives raise or lower the signal. The essentials: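 Bidirectional fits against DMSO gave the endpoint. Cells: primary human umbilical vein endothelium, chemical-treated for 24 h before ELISA detection of P-selectin.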

Assay [12] can be described thus: BSK_4H_SRB: Viability Assessment in the BioMAP Diversity Plus: 4H Assay (AID 2283027).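 Note: cells exposed to compound for 24 h before staining.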 The settings on record: primary human endothelial cells (HUVEC). The method in brief:
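Cytotoxicity read-out in primary human endothelial cells: after 24 h compound exposure, cells were TCA-fixed (10%), stained with 0.1% SRB and absorbance taken at 560 nm. Values fitted in both directions relative to DMSO.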

Read-out in assay [13]: Thrombomodulin, THBD (gene 7056)
In words: BSK_3C_Thrombomodulin: BioMAP Diversity Plus: 3C Assay for Thrombomodulin Biomarker Activity (AID 2283029). The settings on record: primary human endothelial cells (HUVEC); actives raise or lower the signal. The method in brief:
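In a multiplexed primary-cell system, human umbilical vein endothelium received chemical and was assayed 24 h later for thrombomodulin by ELISA. Parallel cultures were SRB-stained (0.1% SRB after 10% TCA fixation, read at 560 nm) to flag cytotoxicity.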

Read-out in assay [14]: Urokinase-type plasminogen activator receptor (uPAR), PLAUR (gene 5329)
In words: BSK_4H_uPAR: BioMAP Diversity Plus: 4H Assay for Urokinase-type plasminogen activator receptor (uPAR) Biomarker Activity (AID 2283030). The settings on record: primary human endothelial cells (HUVEC); actives raise or lower the signal. The essentials:
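Chemicals are dosed onto human vascular endothelial primary cells (umbilical vein). After 24 h, uPAR is read by ELISA. Gain or loss of signal is fitted relative to DMSO.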

Read-out in assay [15]: Vascular endothelial growth factor receptor 2 (Homo sapiens) (UniProt P35968)
In words: BSK_4H_VEGFRII: BioMAP Diversity Plus: 4H Assay for Vascular endothelial growth factor receptor 2 (VEGFR2) Biomarker Activity (AID 2283031). Particulars: primary human endothelial cells (HUVEC); actives raise or lower the signal. The essentials: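 VEGFRII levels on human vascular endothelial primary cells were determined by ELISA at 24 hours post-dosing, with gain- or loss-of-signal fitted against DMSO controls.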

Read-out in assay [16]: Human Leukocyte Antigen - DR isotype (HLADR), HLA-DRA (gene 3122)
In words: BSK_3C_HLADR: BioMAP Diversity Plus: 3C Assay for Human Leukocyte Antigen - DR isotype (HLADR) Biomarker Activity (AID 2283019).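 Note: ELISA of cell-surface HLA-DR on HUVEC 24 h after dosing.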 Particulars: primary human endothelial cells (HUVEC); actives raise or lower the signal. The essentials: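 Endothelial cells from human umbilical vein are treated with test chemical; after 24 h, HLA-DR levels are measured by ELISA. Data are fitted in both directions using DMSO as the baseline.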

Assay [17] addresses human Vitamin D Receptor (VDR), VDR (gene 7421) (UniProt P11473). Put plainly: ATG_VDR_TRANS: Attagene TRANS-FACTORIAL HepG2 Assay for human Vitamin D Receptor (VDR) (AID 2283022; active = hit-call score of the fitted dose curve at least 0.9, where 1 is the maximum). The method in brief:
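Fluorescence of labelled reporter cDNA fragments, resolved by capillary electrophoresis, gives mRNA induction after 24 h treatment of HepG2 cells carrying transfected Gal4-fusion reporter units. Activity is fitted in the positive direction with DMSO as baseline.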

Assay [18] can be described thus: BSK_BE3C_SRB: Viability Assessment in the BioMAP Diversity Plus: BE3C Assay (AID 2283028). The settings on record: primary human bronchial epithelial cells. The method in brief:
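Overt cytotoxicity was assessed as total protein in confluent human primary bronchial epithelial cultures 24 h after chemical addition, using 0.1% sulforhodamine B staining read at 560 nm.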

Assay [19] has as its target human Retinoid X Receptor beta (RXRb), RXRB (gene 6257) (UniProt P28702). Put plainly: ATG_RXRb_TRANS: Attagene TRANS-FACTORIAL HepG2 Assay for human Retinoid X Receptor beta (RXRb) (AID 2283013; active = hit-call score of the fitted dose curve at least 0.9, where 1 is the maximum). The method in brief:
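After a 24 h incubation with test chemical, transfected HepG2 cells carrying NR-Gal4 fusions and GAL4-UAS reporter transcription units yield RNA whose reporter cDNA is FAM-labelled, HpaI-cut and sized by capillary electrophoresis; increases over DMSO are scored.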

The structures appear in SMILES notation. Inconclusive results are not listed. The source made the active and inactive calls. Rule for the calls, unless noted: active = hit-call score of the fitted dose curve at least 0.9, where 1 is the maximum; inactive = score below 0.9.

Sequence of human Vitamin D Receptor (VDR), VDR (gene 7421) (P11473 whole entry, looked up, the tested form may be a part): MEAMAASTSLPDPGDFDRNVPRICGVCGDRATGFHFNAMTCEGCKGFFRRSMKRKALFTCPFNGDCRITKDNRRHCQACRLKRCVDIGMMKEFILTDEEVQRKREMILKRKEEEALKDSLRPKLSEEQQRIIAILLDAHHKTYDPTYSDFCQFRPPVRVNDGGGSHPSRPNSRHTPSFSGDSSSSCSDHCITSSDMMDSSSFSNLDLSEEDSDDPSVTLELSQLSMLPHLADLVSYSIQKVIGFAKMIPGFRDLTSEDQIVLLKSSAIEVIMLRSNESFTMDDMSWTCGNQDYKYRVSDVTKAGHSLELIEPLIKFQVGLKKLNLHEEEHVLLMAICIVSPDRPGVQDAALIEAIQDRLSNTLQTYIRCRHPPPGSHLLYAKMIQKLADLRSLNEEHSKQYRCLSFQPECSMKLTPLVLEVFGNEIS
Sequence of E-selectin (Homo sapiens) (P16581 whole entry, looked up): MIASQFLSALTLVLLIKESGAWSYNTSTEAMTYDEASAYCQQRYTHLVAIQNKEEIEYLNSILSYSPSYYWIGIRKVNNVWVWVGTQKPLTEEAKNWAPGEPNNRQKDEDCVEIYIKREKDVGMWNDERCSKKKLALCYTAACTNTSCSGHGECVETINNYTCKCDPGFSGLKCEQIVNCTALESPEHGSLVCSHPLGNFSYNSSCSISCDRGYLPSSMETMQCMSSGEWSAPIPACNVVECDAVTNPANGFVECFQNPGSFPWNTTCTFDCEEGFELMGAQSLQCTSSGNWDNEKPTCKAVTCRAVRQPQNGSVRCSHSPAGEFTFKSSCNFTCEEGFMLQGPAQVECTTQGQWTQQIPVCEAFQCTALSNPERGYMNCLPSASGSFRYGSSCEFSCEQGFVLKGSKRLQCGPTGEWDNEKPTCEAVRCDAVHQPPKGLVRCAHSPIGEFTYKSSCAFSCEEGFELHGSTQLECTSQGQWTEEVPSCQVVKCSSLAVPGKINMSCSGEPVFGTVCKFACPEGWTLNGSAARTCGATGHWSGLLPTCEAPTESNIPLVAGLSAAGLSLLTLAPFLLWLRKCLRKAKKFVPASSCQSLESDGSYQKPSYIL
Sequence of human Retinoid X Receptor beta (RXRb), RXRB (gene 6257) (P28702 whole entry, looked up, the tested form may be a part): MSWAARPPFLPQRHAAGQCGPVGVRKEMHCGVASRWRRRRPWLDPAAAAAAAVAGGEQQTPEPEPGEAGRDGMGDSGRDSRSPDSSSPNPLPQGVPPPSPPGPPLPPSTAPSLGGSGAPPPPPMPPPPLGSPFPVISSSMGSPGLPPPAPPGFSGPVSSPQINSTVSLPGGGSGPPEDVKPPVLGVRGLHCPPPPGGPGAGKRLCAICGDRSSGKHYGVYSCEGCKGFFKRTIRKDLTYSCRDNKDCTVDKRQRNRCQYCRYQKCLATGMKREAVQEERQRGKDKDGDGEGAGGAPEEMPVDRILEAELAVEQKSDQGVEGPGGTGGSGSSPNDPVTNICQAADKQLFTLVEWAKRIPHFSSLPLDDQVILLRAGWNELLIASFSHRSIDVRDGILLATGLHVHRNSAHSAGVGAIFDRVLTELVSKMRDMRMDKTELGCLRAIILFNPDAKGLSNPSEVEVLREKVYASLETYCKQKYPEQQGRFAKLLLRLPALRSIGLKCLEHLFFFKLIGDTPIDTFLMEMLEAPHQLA

For `COCCOCCOC`, the result in [1], in [2], in [3], in assay [4], in assay [5] and in assay [6] was inactive. For the same molecule, the result in [7], in assay [8], in assay [9], in assay [10], in assay [11] and in assay [12] was inactive. For the same molecule, the result in [13], in assay [14] and in assay [15] was inactive.
As to `COc1ccc(C)cc1N`, the outcome in assay [1], in assay [2], in [3], in [4], in [5] and in [16] was inactive. In addition, the outcome in assay [6], in assay [7], in assay [17], in [8], in assay [9] and in [10] was inactive. The outcome in assay [11], in assay [12], in [18], in assay [13], in assay [14] and in [15] was inactive.
Take `CCCCCCCCCCC`: the result in assay [2], in assay [3], in assay [4], in assay [5], in [16] and in assay [6] was inactive. The outcome in assay [7], in [8], in [9], in [10], in [11] and in assay [12] was inactive. Moreover, the outcome in [18], in assay [13], in assay [14] and in assay [15] was inactive.
As for `CCCc1cc(=O)[nH]c(=S)[nH]1`, the result in assay [19], in [2], in [3], in assay [4], in assay [5] and in [16] was inactive. Further, the outcome in assay [6], in assay [7], in assay [8], in [9], in [10] and in assay [11] was inactive. For the same molecule, the outcome in assay [12], in assay [18], in assay [13], in assay [14] and in assay [15] was inactive.
For the molecule `C[Si]1(C)O[Si](C)(C)O[Si](C)(C)O[Si](C)(C)O1`, the AC50 in assay [19] was 46.9 µM (active). In addition, the result in [2], in assay [3], in assay [4], in [5], in assay [6] and in assay [7] was inactive. For the same molecule, the outcome in assay [8], in assay [9], in assay [10], in assay [11], in [12] and in assay [18] was inactive. Also, the result in [13], in [14] and in [15] was inactive.
As to `COC(=O)c1ccc(O)cc1`, the half-maximal activity concentration (AC50) in [19] was 55.3 µM (active). Besides, the outcome in [2], in assay [3], in assay [4], in [5], in assay [6] and in assay [7] was inactive. Besides, the outcome in assay [17], in assay [8], in assay [9], in assay [10], in assay [11] and in assay [12] was inactive. Moreover, the result in [18], in assay [13], in assay [14] and in assay [15] was inactive.
As to `Cc1c(C(=O)O)c(O)cc2c1C(=O)c1c(O)c([C@@H]3O[C@H](CO)[C@@H](O)[C@H](O)[C@H]3O)c(O)c(O)c1C2=O`, the call in [19], in assay [2], in assay [3], in assay [4], in assay [5] and in assay [16] was inactive. Also, the result in assay [6], in assay [7], in assay [17], in [8], in [9] and in assay [10] was inactive. The result in assay [11], in assay [12], in [13], in assay [14] and in assay [15] was inactive.
`Cc1ccc2ncccc2c1`: the molecule was classed as inactive in assay [19], in assay [2], in assay [3], in assay [4], in assay [5] and in assay [16]. In addition, the outcome in [6], in assay [7], in assay [8], in assay [9], in assay [10] and in assay [11] was inactive. The outcome in [12], in assay [13], in [14] and in [15] was inactive.

The values above are taken from PubChem BioAssay (EPA / NIEHS).
